Our source for the growth values is PubChem BioAssay (NCI).

What all share (assay): NCI-60 one-dose screen, 48 h (100 = growth as untreated, 0 = no growth, -100 = all killed)
The test system of assay [1] is SR leukemia. The note with it: 10 µM unless noted.
Assay [2] concerns RPMI-8226 leukemia. The note with it: 10 µM unless noted.
For assay [3], the system named is OVCAR-8 ovarian. The note with it: 10 µM unless noted.
Assay [4] relates to OVCAR-5 ovarian. The settings on record: 10 µM unless noted.
The test system of assay [5] is OVCAR-4 ovarian. The settings on record: 10 µM unless noted.
Assay [6] relates to SK-OV-3 ovarian. The note with it: 10 µM unless noted.
Assay [7] has as its system IGROV1 ovarian. The note with it: 10 µM unless noted.
Assay [8] relates to OVCAR-3 ovarian. The note with it: 10 µM unless noted.
Assay [9] concerns HS 578T breast. The note with it: 10 µM.
Assay [10] concerns NCI/ADR-RES ovarian. The settings on record: 10 µM unless noted.
The test system of assay [11] is BT-549 breast. The settings on record: 10 µM unless noted.
The subject of assay [12] is MDA-MB-435 melanoma. The note with it: 10 µM unless noted.
Assay [13] relates to SW-620 colon. The settings on record: 10 µM unless noted.
In assay [14] the test system is MCF7 breast. The settings on record: 10 µM unless noted.
In assay [15] the test system is HCT-116 colon. The note with it: 10 µM unless noted.
The subject of assay [16] is HCC-2998 colon. The settings on record: 10 µM unless noted.
The test system of assay [17] is KM12 colon. The settings on record: 10 µM unless noted.
The subject of assay [18] is T-47D breast. The settings on record: 10 µM unless noted.

Structures are written as SMILES. About 83,000 compounds went through this panel and 20% of them were active in at least one assay; those are over-represented in the sample as a whole.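 48-hour exposure, single concentration, 96-well plates; percent growth endpoint where 0 means no net growth. Active: below 10.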 A number with no mark means an inactive call. The source made the active and inactive calls.

For the compound `COc1ccc2[nH]cc(C(c3ccc(Cl)cc3)N3CCCC3)c2c1` (stereo not given), the growth in [1] was 59.9%; in assay [2] it was 85.9%; in assay [3] it was 94.8%; in assay [4], 101%; in [5] it was 104%; in [6], 109%. For the same compound, the growth in assay [7] is 83.2%; in [8], 99.5%; in assay [9], 86.3%; in [10] it was 97.9%; in [11], 65.9%; in assay [12], 105%. In addition, the growth in assay [13] was 112%; in assay [14], 89.3%; in assay [15], 96.5%; in assay [16], 97%; in [17], 101%.
`Cn1nc(C(F)(F)F)cc1-c1c[nH]c(OCc2ccc(Cl)cc2)c(-c2ccc(Cl)c(C(F)(F)F)c2)c1=O`: the growth is 27.5% in assay [1]; -26.6% (active) in [2]; 12.5% in assay [3]; 13% in assay [4]; 15.3% in [5]; -6.23% (active) in [6]. The growth was 24.1% in [7]; 7.83% (active) in [8]; -1.78% (active) in assay [9]; 1.94% (active) in [10]; 2.51% (active) in assay [11]; 1.96% (active) in [12]. Also, the growth in assay [13] is 12.6%; in assay [14], 1.28% (active); in assay [15] it was 4.49% (active); in assay [16], 13.3%.
Regarding `CC[C@H](Nc1nc(C)nc(N)c1C#N)c1nc2cccc(NCc3ccc(C(=O)NO)cc3)c2c(=O)n1-c1ccccc1`, the growth is 0.66% (active) in [1]; 10.7% in [2]; 2.46% (active) in [3]; 22.5% in assay [4]; 5.36% (active) in assay [5]; -16.2% (active) in assay [6]. The growth is 5.14% (active) in assay [7]; 4.73% (active) in [8]; 21.6% in assay [9]; 59.4% in [10]; 36.6% in [11]; 16.8% in assay [12]. The growth is -31.5% (active) in assay [13]; 5.42% (active) in [14]; 3.59% (active) in assay [15]; 7.75% (active) in assay [16]; 13.3% in assay [17].
With `CN1CCN(Cc2ccc(NC(=O)c3cncc(C#Cc4ncc5ccccn45)c3)cc2C(F)(F)F)CC1`, the growth is 15.6% in assay [1]; 21.1% in [2]; 24.7% in [3]; 32.8% in [4]; 7.89% (active) in assay [5]; 19.6% in assay [6]. For the same compound, the growth was 17.9% in assay [7]; 36.9% in [8]; 7.01% (active) in assay [9]; 27.7% in assay [10]; 39.3% in assay [11]; 28.1% in assay [12]. The growth in assay [13] is 1.35% (active); in assay [14] it was -6.36% (active); in [15], -51.5% (active); in assay [16], 48.6%; in assay [17] it was 4.65% (active).
Regarding `Nc1nc2c(c3ncccc13)C(c1ccccc1)Cc1ncccc1-2` (stereo not given), the growth is 40.7% in [1]; 87.4% in assay [2]; 93.5% in assay [3]; 92.8% in assay [4]; 94.1% in [5]; 87.3% in assay [6]. Besides, the growth is 63.3% in [7]; 62.2% in assay [8]; 87.2% in [9]; 67.7% in [10]; 72.9% in assay [11]; -0.757% (active) in assay [12]. The growth was 52.9% in assay [13]; 45.6% in [14]; 63.2% in assay [15]; 81.7% in [16]; 50.4% in assay [17].
In the case of `CCCc1n(Cc2ccc3ccccc3c2)c2ccccc2[n+]1Cc1ccc2ccccc2c1`, the growth is -46.7% (active) in assay [1]; -60.9% (active) in assay [2]; -71.3% (active) in assay [3]; -27.1% (active) in assay [4]; -16% (active) in assay [5]; -21.5% (active) in [6]. Moreover, the growth was -64.8% (active) in assay [7]; -76.8% (active) in assay [8]; -8.47% (active) in [9]; 79.4% in [10]; -76.6% (active) in assay [11]; -82.8% (active) in [12]. In addition, the growth is -74.2% (active) in assay [13]; -64.4% (active) in [14]; -91.2% (active) in assay [15]; -57.2% (active) in assay [16]; -75% (active) in assay [17].
As for `COc1ccc(/C(=C\c2cc(OC)c(OC)c(OC)c2)C(=O)N2CCNCC2)cc1`, the growth was 94.6% in [1]; 95.1% in assay [2]; 105% in [3]; 102% in [4]; 110% in assay [5]; 108% in [6]. Moreover, the growth in [7] was 102%; in assay [8] it was 108%; in [9] it was 102%; in [10] it was 98.3%; in [18], 82.8%; in assay [11], 104%. Besides, the growth in assay [12] was 98.2%; in [14], 95.5%; in assay [15] it was 94.5%; in assay [16], 104%; in assay [17], 94.2%.
Regarding `CNCc1ccccc1CN(CC(=O)Nc1ccc2c(c1)CC1(C2)C(=O)Nc2ncccc21)C(=O)C(C)(C)C` (stereo not given), the growth in [1] was 110%; in [2], 106%; in [3] it was 98.9%; in [4] it was 109%; in assay [5] it was 104%; in [6] it was 108%. For the same compound, the growth was 92.4% in assay [7]; 114% in assay [8]; 95.9% in [9]; 108% in assay [10]; 96.3% in [11]; 95.7% in assay [12]. Also, the growth in [13] is 97.4%; in assay [14], 102%; in assay [15], 105%; in [16] it was 113%; in [17] it was 107%.
